In PubChem BioAssay one finds z-score and composite z-score data, which are given here for nine compounds.

Calls of active or inactive are those of the source.

Assay [1] is described as follows: optical density shifts of acrAB sulA E. coli – strain DRC41, OD650, 48 h, E. coli filamentation inducer project, primary screen (AID 1152).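 Further: E. coli MC1000 strain DRC41 lacking acrAB efflux pump and sulA.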 Conditions: higher = more signal, called active from +8 up or from −8 down.
Assay [2] is described as follows: probe aLefty1 binding on compound microarray – biochemical, small-molecule microarray, 635/667 nm fluorescence, primary screen (AID 1153).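 Further: score merges spot fluorescence with signal-to-noise ratio from the scanned slide images.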 Conditions: higher = more signal.
Assay [3] in a line: plasmodial surface anion channel blockers, osmotic lysis – cell-based, P. falciparum Indochina, OD700, 1 h, primary screen (AID 1154). Conditions: P. falciparum Indochina infected RBC osmotic lysis, higher = more signal, called active from +8 up or from −8 down.
The nature of assay [4]: plasmodial surface anion channel blockers, osmotic lysis – cell-based, P. falciparum Indochina, OD700, 2 h, primary screen (AID 1155).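 Further: lysis reports solute entry through the parasite surface anion channel PSAC.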 The note with it: P. falciparum Indochina infected erythrocytes, higher = more signal, called active from +8 up or from −8 down.
Assay [5] in a line: changes in parasitized red cell lysis, either direction – P. falciparum Indochina, OD700, 3 h, PSAC antagonist project, primary screen (AID 1156). Conditions: P. falciparum-infected erythrocytes, osmotic lysis, higher = more signal, called active from +8 up or from −8 down.
Assay [6] in a line: plasmodial surface anion channel blockers, osmotic lysis – cell-based, P. falciparum Indochina, OD700, 18 h, primary screen (AID 1157). Conditions: P. falciparum Indochina infected erythrocytes, osmotic lysis OD700, 18 h; higher = more signal, called active from +8 up or from −8 down.
The nature of assay [7]: S6 kinase pathway phospho-S6 level changes – cell-based, A549, cytoblot, luminescence, serum-stimulated, primary screen (AID 1158).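 Further: serum-stimulated A549 lung adenocarcinoma cells; signal is phosphorylated S6 detected by cytoblot immunostaining with HRP secondary.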 The note with it: 5 h, higher = more signal.
Assay [8] addresses NADPH oxidase 2 (Homo sapiens) (UniProt P04839). Description: compounds shifting NOX2 Amplex Red fluorescence – cell-based, HEK293-NOX2, PMA-stimulated, NOX inhibitor project, primary screen (AID 1159). Further: test concentration not given here. Conditions: 45 min, higher = more signal, called active from +8 up or from −8 down.
For assay [9], the target named is NADPH oxidase 4 (Homo sapiens) (UniProt Q9NPH5). Description: compounds shifting NOX4 Amplex Red fluorescence – cell-based, HEK293-NOX4, tetracycline-induced, NOX inhibitor project, primary screen (AID 1160). Conditions: HEK293-NOX4, Amplex Red H2O2 fluorescence, 45 min; higher = more signal, called active from +8 up or from −8 down.
Assay [10] has as its target NADPH oxidase 5 (Homo sapiens) (UniProt Q96PH1). The experiment in a line: compounds shifting NOX5 Amplex Red fluorescence – cell-based, HEK293-NOX5, NOX inhibitor project, primary screen (AID 1161). The note with it: HEK293-NOX5, ionomycin, 45 min, higher = more signal.
Assay [11] is described as follows: compound effects on lung adenocarcinoma cell viability – A549, calcein-AM fluorescence, 48 h, basal, profiling panel (AID 1162). Further: test concentration not given here. The note with it: higher = more signal.
Assay [12] is described as follows: compound effects on differentiated 3T3-L1 adipocyte viability – cell-based, 3T3-L1 adipocytes, calcein-AM fluorescence, 48 h, basal, profiling panel (AID 1163). Further: test concentration not given here. Conditions: 3T3-L1 adipocytes viability, higher = more signal.
Assay [13] can be described thus: compound effects on hepatocellular carcinoma cell viability – HepG2, calcein-AM fluorescence, 48 h, basal, profiling panel (AID 1164). Further: test concentration not given here. The note with it: higher = more signal.
Assay [14] in a line: compound effects on multiple myeloma cell viability – MM1S, calcein-AM fluorescence, 48 h, basal, profiling panel (AID 1165). Further: test concentration not given here. Conditions: higher = more signal.
The nature of assay [15]: calcein-AM signal in unstimulated myeloma cells – cell-based, calcein-AM fluorescence, 48 h, PK04 Diversity Set, profiling panel (AID 1166).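 Further: cells grown under basal conditions without added stimulus; test concentration not given here.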 The note with it: RPMI8226 myeloma viability, higher = more signal.
Assay [16] in a line: JC-1 mitochondrial signal, unstimulated HepG2 cells – cell-based, JC-1 fluorescence, 24 h, 100 nL compound, profiling panel (AID 1167). Further: test concentration not given here. The note with it: HepG2 mitochondrial potential, higher = more signal.
Assay [17] is described as follows: JC-1 mitochondrial signal, unstimulated adipocytes – cell-based, JC-1 fluorescence, 3T3-L1 adipocytes, 24 h, 100 nL compound, profiling panel (AID 1168). Further: test concentration not given here. The note with it: JC-1 mitochondrial fluorescence, higher = more signal, called active from +8 up or from −8 down.
Assay [18] can be described thus: JC-1 mitochondrial signal, unstimulated myeloma cells – cell-based, JC-1 fluorescence, RPMI8226, 24 h, 100 nL compound, profiling panel (AID 1169). Further: test concentration not given here. Conditions: JC-1 mitochondrial potential fluorescence, higher = more signal.
Assay [19] can be described thus: JC-1 mitochondrial signal, unstimulated MM1S myeloma – cell-based, JC-1 fluorescence, 24 h, 100 nL compound, profiling panel (AID 1170). Further: test concentration not given here. Conditions: MM1S mitochondrial potential, higher = more signal.
A short description of assay [20]: resazurin metabolic signal in A549 cells – cell-based, resazurin fluorescence, 24 h, PK04 Diversity Set, profiling panel (AID 1171). Further: test concentration not given here. The note with it: A549 viability, higher = more signal, called active from +8 up or from −8 down. In general terms: Alamar Blue is a resazurin reagent that responds to reducing activity.

NADPH oxidase 4 (Homo sapiens), sequence (Q9NPH5 whole entry, looked up): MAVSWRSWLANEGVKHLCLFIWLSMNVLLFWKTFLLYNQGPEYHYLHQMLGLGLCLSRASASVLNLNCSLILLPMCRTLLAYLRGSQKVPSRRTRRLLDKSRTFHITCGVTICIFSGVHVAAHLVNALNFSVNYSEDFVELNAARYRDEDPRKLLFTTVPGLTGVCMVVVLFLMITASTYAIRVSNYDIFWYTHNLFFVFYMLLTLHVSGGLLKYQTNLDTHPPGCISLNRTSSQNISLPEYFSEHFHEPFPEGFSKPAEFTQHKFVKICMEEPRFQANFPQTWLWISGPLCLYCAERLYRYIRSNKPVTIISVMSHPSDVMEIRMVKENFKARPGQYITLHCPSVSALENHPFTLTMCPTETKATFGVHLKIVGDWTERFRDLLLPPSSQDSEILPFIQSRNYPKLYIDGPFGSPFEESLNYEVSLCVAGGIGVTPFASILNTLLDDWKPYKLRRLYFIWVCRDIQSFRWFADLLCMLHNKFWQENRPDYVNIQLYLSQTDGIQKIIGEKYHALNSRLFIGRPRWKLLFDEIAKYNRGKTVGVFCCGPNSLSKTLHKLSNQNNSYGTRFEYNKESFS
NADPH oxidase 2 (Homo sapiens), sequence (P04839 whole entry, looked up): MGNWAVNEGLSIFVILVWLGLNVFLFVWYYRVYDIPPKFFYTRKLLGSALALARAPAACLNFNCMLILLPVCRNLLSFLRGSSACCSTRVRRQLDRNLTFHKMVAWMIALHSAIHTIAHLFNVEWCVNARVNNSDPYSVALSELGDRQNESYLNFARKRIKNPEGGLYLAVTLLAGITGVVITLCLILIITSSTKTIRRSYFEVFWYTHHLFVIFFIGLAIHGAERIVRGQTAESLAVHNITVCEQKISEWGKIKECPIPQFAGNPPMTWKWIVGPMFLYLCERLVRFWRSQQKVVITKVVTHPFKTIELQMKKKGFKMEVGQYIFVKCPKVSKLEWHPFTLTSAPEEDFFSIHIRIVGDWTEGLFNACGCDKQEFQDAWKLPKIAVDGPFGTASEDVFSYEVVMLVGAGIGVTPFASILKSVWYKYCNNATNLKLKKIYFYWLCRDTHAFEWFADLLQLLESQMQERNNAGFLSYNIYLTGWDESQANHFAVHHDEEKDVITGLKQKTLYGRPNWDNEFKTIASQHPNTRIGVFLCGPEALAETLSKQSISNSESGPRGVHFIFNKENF
NADPH oxidase 5 (Homo sapiens), sequence (Q96PH1 whole entry, looked up): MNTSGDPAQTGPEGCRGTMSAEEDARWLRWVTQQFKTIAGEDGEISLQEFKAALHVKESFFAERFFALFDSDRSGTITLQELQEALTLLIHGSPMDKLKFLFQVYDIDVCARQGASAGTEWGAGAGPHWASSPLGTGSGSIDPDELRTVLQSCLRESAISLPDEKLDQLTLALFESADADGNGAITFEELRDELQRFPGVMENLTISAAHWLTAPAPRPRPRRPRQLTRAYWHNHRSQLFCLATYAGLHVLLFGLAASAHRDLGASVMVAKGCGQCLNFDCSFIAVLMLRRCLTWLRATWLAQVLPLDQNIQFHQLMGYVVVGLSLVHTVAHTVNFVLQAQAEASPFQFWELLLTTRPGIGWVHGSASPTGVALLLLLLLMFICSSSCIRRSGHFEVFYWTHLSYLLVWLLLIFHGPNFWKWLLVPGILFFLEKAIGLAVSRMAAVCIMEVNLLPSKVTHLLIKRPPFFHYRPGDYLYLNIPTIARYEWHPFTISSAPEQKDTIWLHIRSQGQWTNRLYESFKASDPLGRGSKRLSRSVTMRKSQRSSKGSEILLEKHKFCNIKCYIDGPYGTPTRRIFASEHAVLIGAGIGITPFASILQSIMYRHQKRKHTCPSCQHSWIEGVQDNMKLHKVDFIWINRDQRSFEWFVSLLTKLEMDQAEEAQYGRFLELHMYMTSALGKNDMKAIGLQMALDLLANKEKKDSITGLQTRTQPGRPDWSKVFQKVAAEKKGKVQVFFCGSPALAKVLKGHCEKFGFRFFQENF

As for `C=Cc1ccc([C@H]2N[C@H](C(=O)O)CC[C@@H]2C)cc1`, the z-score is 0.374 (inactive) in assay [1]; -0.27 (inactive) in assay [3]; -0.344 (inactive) in assay [4]; -1.26 (inactive) in assay [5]; -0.267 (inactive) in assay [6]; -0.599 in [7]. For the same compound, the z-score is 1.06 (inactive) in assay [8]; -0.0223 (inactive) in assay [9]; 0.0584 in assay [10]; -0.241 in assay [11]; -0.173 in [12]; 0.453 in [13]. Besides, the z-score was -0.568 in [14]; -1.15 in assay [15]; 0.547 in [16]; 0.0233 (inactive) in assay [17]; 0.239 in assay [18]; 0.43 in assay [19]. Further, the z-score in assay [20] was -0.439 (inactive). Moreover, the composite z-score in [2] is -0.338.

Regarding `CCc1cc2c(nc1CC)CCN(CCC(C)=NO[C@H](C)c1cn([C@H](CO)Cc3ccccc3)nn1)C2`, the z-score is -0.266 (inactive) in assay [1]; 4.7 (inactive) in assay [3]; 1.3 (inactive) in assay [4]; 1.84 (inactive) in assay [5]; 0.514 (inactive) in assay [6]; 0.917 in [7]. The z-score in assay [8] was -0.221 (inactive); in assay [9], -0.461 (inactive); in [10], 2.32; in [11] it was 0.449; in assay [12], 1.22; in [13], 0.405. Moreover, the z-score was 0.341 in assay [14]; -0.905 in [15]; 0.551 in [16]; -1.37 (inactive) in assay [17]; -0.664 in [18]; 0.105 in assay [19]. For the same compound, the z-score in [20] was -0.285 (inactive). In [2], this compound returned a composite z-score of 0.832.

As for `COC(=O)CC=C[C@@H](C)[C@@H](C=NO[C@@H](C)c1cc(-c2c(C)cc(C)cc2C)no1)NS(=O)(=O)c1ccc(C)cc1`, the z-score in [1] is -0.466 (inactive); in assay [3], 1.34 (inactive); in assay [4] it was -0.745 (inactive); in [5] it was 0.971 (inactive); in [6], -1.89 (inactive); in [7], 1.13. Besides, the z-score in assay [8] is -0.868 (inactive); in [9], -0.115 (inactive); in [10], -1.47; in [11] it was -0.985; in [12] it was 0.885; in [13], -0.145. Further, the z-score in assay [14] is 0.236; in assay [15], -1.75; in assay [16] it was -0.189; in assay [17], -1.08 (inactive); in [18], 0.634; in assay [19] it was -0.147. Moreover, in [20], the z-score was 0.298 (inactive). The same compound returned a composite z-score in [2] of 0.0437.

With `CO[C@H]1COC(=O)CC=C[C@H](C)[C@@H](OC)COC(=O)[C@H](C)COC(=O)CC=C[C@@H]1C`, the z-score in assay [1] was 0.79 (inactive); in assay [3] it was -0.0428 (inactive); in [4], 0.202 (inactive); in [5], 0.523 (inactive); in [6] it was 0.13 (inactive); in assay [7], 0.333. For the same compound, the z-score was -0.165 (inactive) in assay [8]; 0.297 (inactive) in assay [9]; -0.12 in assay [10]; 0.389 in assay [11]; -0.376 in assay [12]; 1.05 in assay [13]. Further, the z-score in assay [14] was 0.199; in assay [15], -1.03; in assay [16], 1.86; in assay [17] it was 0.352 (inactive); in assay [18], -0.316; in assay [19] it was -0.326. The z-score in assay [20] was -0.132 (inactive). Further, in assay [2], the composite z-score was -0.146.

Take `CCc1cc2c(nc1CC)CCN(CCC(C)=NO[C@H](C)c1cn([C@@H]3COC[C@H]3O)nn1)C2`: the z-score in assay [1] is 0.211 (inactive); in assay [3], 1.34 (inactive); in assay [4], 0.72 (inactive); in [5], 0.322 (inactive); in assay [6], 0.367 (inactive); in assay [7], -0.656. In addition, the z-score in assay [8] was -0.539 (inactive); in assay [9] it was -0.138 (inactive); in [10] it was 0.779; in assay [11], 0.821; in [12], -0.744; in assay [13], 1.75. Besides, the z-score in assay [14] is 0.546; in [15], -0.329; in assay [16], 0.338; in [17], 0.367 (inactive); in [18], -0.121; in assay [19], -0.676. For the same compound, the z-score in assay [20] is -0.574 (inactive). The compound further returned a composite z-score in assay [2] of 0.199.

Take `CCC(=O)[C@@]1(O)C(=O)N2C(=C3C(=O)OCC[C@@H]31)N(Cc1ccccc1)C(C)=C(C(=O)OC)[C@H]2c1ccccc1`: the z-score is -0.426 (inactive) in assay [1]; 0.246 (inactive) in assay [3]; 0.633 (inactive) in [4]; -0.242 (inactive) in assay [5]; 0.465 (inactive) in assay [6]; -0.131 in assay [7]. Besides, the z-score in [8] was 0.0553 (inactive); in assay [9] it was -0.147 (inactive); in [10] it was 0.245; in assay [11], -0.0783; in [12] it was -1.09; in assay [13], 0.237. Besides, the z-score in assay [14] is -0.184; in [15] it was 0.596; in assay [16] it was -0.255; in assay [17], -0.0375 (inactive); in [18], -0.179; in [19], 0.676. For the same compound, the z-score in assay [20] was -0.342 (inactive). This compound also gave a composite z-score in assay [2] of -0.103.

As to `CC(C)=CCCC(C)=CCON=C1C[C@@H](O)[C@@H](O)[C@@H]2[C@@H]3C(=O)N(c4cccc(Oc5ccccc5)c4)C(=O)[C@@H]3CC[C@@H]12`, the z-score in [1] was -1.15 (inactive); in assay [3], 3.39 (inactive); in assay [4] it was -0.298 (inactive); in assay [5] it was 1.24 (inactive); in [6], -2 (inactive); in assay [7] it was 0.313. Further, the z-score in assay [8] was -1.33 (inactive); in assay [9] it was -0.237 (inactive); in [10], -3.35; in assay [11], -1.19; in [12] it was 0.18; in assay [13], -0.795. Also, the z-score in [14] was -2.22; in [15], -3.96; in [16], -1.26; in [17], 0.641 (inactive); in [18], -0.805; in assay [19], 0.251. For the same compound, in assay [20], the z-score is 0.919 (inactive). Also, the composite z-score in assay [2] was -0.0501.

With `Cn1c(=O)n2n(c1=O)[C@H]1[C@H](O)[C@@H]3O[C@@H]3C(=O)[C@H]1CC2`, the z-score in assay [1] was 0.498 (inactive); in assay [3], -0.259 (inactive); in [4], -0.0607 (inactive); in assay [5], -0.596 (inactive); in assay [6] it was 0.18 (inactive); in assay [7], -0.0231. Moreover, the z-score in [8] was -1.2 (inactive); in [9] it was 0.171 (inactive); in [10] it was 0.888; in assay [11] it was 0.365; in assay [12] it was -0.137; in assay [13], 0.902. The z-score in assay [14] was -0.382; in assay [15], 0.308; in [16] it was 0.45; in assay [17], 0.194 (inactive); in assay [18] it was 0.731; in assay [19], 0.0623. Besides, in assay [20], the z-score is -0.495 (inactive). Also, the composite z-score in assay [2] is -0.0984.

Regarding `CC(C)=CCCC(C)=CCON=C1C[C@@H](O)[C@@H](O)[C@@H]2[C@@H]3C(=O)N(C(C)(C)C)C(=O)[C@@H]3CC[C@H]12`, the z-score in [1] is 0.367 (inactive); in assay [3], -0.22 (inactive); in assay [4] it was 0.28 (inactive); in assay [5], -0.921 (inactive); in [6], -0.138 (inactive); in assay [7], -0.443. For the same compound, the z-score in assay [8] was 0.799 (inactive); in [9], 0.427 (inactive); in assay [10], 0.0706; in assay [11], 0.0088; in [12], 0.729; in [13] it was -0.465. Also, the z-score was 0.387 in [14]; -0.306 in assay [15]; -0.00723 in assay [16]; 0.111 (inactive) in [17]; -0.15 in assay [18]; 0.598 in assay [19]. Moreover, the z-score in assay [20] was -0.624 (inactive). In assay [2], this compound came in with a composite z-score of -0.0603.
